Reference: PubChem BioAssay (NCI)
About 83,000 compounds went through this panel and 20% of them were active in at least one assay; those are over-represented in the sample as a whole.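 Method: cells in 96-well plates; compound added at one concentration; 48 h incubation; percent growth measured; values under 10 scored active.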 Activity calls are given as the source filed them.

Tests used:
Experiment in all cases: NCI-60 one-dose screen, 48 h (100 = growth as untreated, 0 = no growth, -100 = all killed)
Conditions in all cases: 10 µM unless noted
RPMI-8226 leukemia = tested on: RPMI-8226 leukemia
OVCAR-8 ovarian = tested on: OVCAR-8 ovarian
OVCAR-5 ovarian = tested on: OVCAR-5 ovarian
OVCAR-4 ovarian = tested on: OVCAR-4 ovarian
SK-OV-3 ovarian = tested on: SK-OV-3 ovarian
IGROV1 ovarian = tested on: IGROV1 ovarian
OVCAR-3 ovarian = tested on: OVCAR-3 ovarian
HS 578T breast = tested on: HS 578T breast
NCI/ADR-RES ovarian = tested on: NCI/ADR-RES ovarian
T-47D breast = tested on: T-47D breast
BT-549 breast = tested on: BT-549 breast
MDA-MB-435 melanoma = tested on: MDA-MB-435 melanoma
SW-620 colon = tested on: SW-620 colon
MCF7 breast = tested on: MCF7 breast
HCT-116 colon = tested on: HCT-116 colon
HCC-2998 colon = tested on: HCC-2998 colon
KM12 colon = tested on: KM12 colon

Measured: growth

COc1ccc(C(=S)c2cc(OC)c(OC)c(OC)c2)cc1OC(=O)CCl
active: OVCAR-3 ovarian 8.17% | NCI/ADR-RES ovarian 7.4% | MDA-MB-435 melanoma -8.11% | HCT-116 colon 9.73%
inactive: RPMI-8226 leukemia 26.9% | OVCAR-8 ovarian 14.4% | OVCAR-5 ovarian 66.9% | OVCAR-4 ovarian 52.9% | SK-OV-3 ovarian 25.3% | IGROV1 ovarian 24.4% | HS 578T breast 37.8% | T-47D breast 62.6% | BT-549 breast 12.1% | SW-620 colon 29.5% | MCF7 breast 15% | HCC-2998 colon 31.2% | KM12 colon 13.9%

COc1ccc(/C=C(/C(=O)N2CCCC2)c2cc(OC)c(OC)c(OC)c2)cc1
active: RPMI-8226 leukemia 8.53% | OVCAR-3 ovarian 5.36% | MDA-MB-435 melanoma -18.3%
inactive: OVCAR-8 ovarian 40% | OVCAR-5 ovarian 63.1% | OVCAR-4 ovarian 68.9% | SK-OV-3 ovarian 22.3% | IGROV1 ovarian 49.9% | HS 578T breast 27.8% | NCI/ADR-RES ovarian 22% | T-47D breast 42.4% | BT-549 breast 61.1% | SW-620 colon 22.1% | MCF7 breast 24.8% | HCT-116 colon 23.8% | HCC-2998 colon 80.1% | KM12 colon 31.9%

Nc1c(C(=O)Nc2ccccn2)sc2nc3c(cc12)CCCC3
active: MDA-MB-435 melanoma -24.6%
inactive: RPMI-8226 leukemia 55.9% | OVCAR-8 ovarian 65% | OVCAR-5 ovarian 77.6% | OVCAR-4 ovarian 74.9% | SK-OV-3 ovarian 42.4% | IGROV1 ovarian 55.2% | OVCAR-3 ovarian 23.9% | HS 578T breast 39.7% | NCI/ADR-RES ovarian 28.2% | T-47D breast 43% | BT-549 breast 44% | SW-620 colon 40.2% | MCF7 breast 24.2% | HCT-116 colon 13.6% | HCC-2998 colon 57.1% | KM12 colon 30.8%

Cc1c(Cl)cccc1NC(=O)c1sc2nc3c(cc2c1N)CCCCC3
active: OVCAR-3 ovarian -3.42% | MDA-MB-435 melanoma -0.269%
inactive: RPMI-8226 leukemia 22.2% | OVCAR-8 ovarian 31.5% | OVCAR-5 ovarian 58.3% | OVCAR-4 ovarian 59.2% | SK-OV-3 ovarian 47.8% | IGROV1 ovarian 54.9% | HS 578T breast 38% | NCI/ADR-RES ovarian 19.7% | T-47D breast 44% | BT-549 breast 48.7% | SW-620 colon 25.3% | MCF7 breast 20.8% | HCT-116 colon 32.3% | HCC-2998 colon 55.7% | KM12 colon 24.7%

Cc1cc(C)cc(Nc2nccc(-c3c(-c4ccc(F)cc4)ncn3C3CCNCC3)n2)c1
inactive: OVCAR-5 ovarian 35.2% | OVCAR-4 ovarian 30.3% | HS 578T breast 24.3% | NCI/ADR-RES ovarian 15.3% | T-47D breast 15.2% | BT-549 breast 17.7% | KM12 colon 11.8%
active: RPMI-8226 leukemia -3.31% | OVCAR-8 ovarian -24.8% | SK-OV-3 ovarian 9.09% | IGROV1 ovarian -40.1% | OVCAR-3 ovarian 5.97% | MDA-MB-435 melanoma -78.8% | SW-620 colon -28% | MCF7 breast -8.14% | HCT-116 colon -98.8% | HCC-2998 colon -60.2%

CCCCn1c(=O)c(/C=C/C(=O)/C=C/c2ccc(O)c(OC)c2)cc2ccc(Cl)cc21
active: RPMI-8226 leukemia -14.2% | OVCAR-8 ovarian -4.03% | IGROV1 ovarian 6.29% | OVCAR-3 ovarian -26.2% | MDA-MB-435 melanoma 2.81% | HCT-116 colon -55.5% | KM12 colon 6.78%
inactive: OVCAR-5 ovarian 49.6% | OVCAR-4 ovarian 26.1% | SK-OV-3 ovarian 59.2% | HS 578T breast 47.8% | NCI/ADR-RES ovarian 14.8% | T-47D breast 25.3% | BT-549 breast 11.4% | SW-620 colon 16.1% | MCF7 breast 46.3% | HCC-2998 colon 33.3%

COc1ccccc1-c1ccc2nc(NC(=O)Nc3cc(C(F)(F)F)cc(C(F)(F)F)c3)sc2c1
inactive: OVCAR-5 ovarian 20.5% | OVCAR-4 ovarian 16.5% | IGROV1 ovarian 42.4% | BT-549 breast 13.2% | MDA-MB-435 melanoma 10.9% | SW-620 colon 11.9% | HCC-2998 colon 11.8%
active: RPMI-8226 leukemia -15.9% | OVCAR-8 ovarian 9.39% | SK-OV-3 ovarian -13.2% | OVCAR-3 ovarian 8% | HS 578T breast -0.697% | NCI/ADR-RES ovarian 5.44% | T-47D breast -13.5% | MCF7 breast 4.1% | HCT-116 colon 4.85% | KM12 colon 3.63%

CC1=C/C(=N\N=C2/C=C(C)CC(C)(C)C2)CC(C)(C)C1
inactive: RPMI-8226 leukemia 102% | OVCAR-8 ovarian 95.2% | OVCAR-5 ovarian 107% | OVCAR-4 ovarian 106% | SK-OV-3 ovarian 97% | IGROV1 ovarian 103% | OVCAR-3 ovarian 112% | HS 578T breast 103% | NCI/ADR-RES ovarian 104% | T-47D breast 97.3% | BT-549 breast 112% | MDA-MB-435 melanoma 108% | SW-620 colon 106% | MCF7 breast 102% | HCT-116 colon 98.1% | HCC-2998 colon 94.5% | KM12 colon 107%

COc1cc2nc3c(=O)n(-c4ccc(C#N)cc4)cnn3c(=O)c2cc1OC
inactive: RPMI-8226 leukemia 115% | OVCAR-8 ovarian 108% | OVCAR-5 ovarian 93.4% | OVCAR-4 ovarian 97% | SK-OV-3 ovarian 101% | IGROV1 ovarian 103% | OVCAR-3 ovarian 92.9% | HS 578T breast 90.8% | NCI/ADR-RES ovarian 100% | T-47D breast 100% | BT-549 breast 102% | MDA-MB-435 melanoma 98.5% | SW-620 colon 95.3% | MCF7 breast 103% | HCT-116 colon 101% | HCC-2998 colon 97% | KM12 colon 91.7%

O=C(Nc1nccs1)c1noc2ccccc12
inactive: RPMI-8226 leukemia 90.4% | OVCAR-8 ovarian 94.7% | OVCAR-5 ovarian 103% | OVCAR-4 ovarian 88.4% | SK-OV-3 ovarian 92.2% | IGROV1 ovarian 84.1% | OVCAR-3 ovarian 110% | HS 578T breast 97% | NCI/ADR-RES ovarian 106% | T-47D breast 57.5% | BT-549 breast 102% | MDA-MB-435 melanoma 105% | SW-620 colon 98.8% | MCF7 breast 63.9% | HCT-116 colon 93.8% | HCC-2998 colon 105% | KM12 colon 94.3%

CS(=O)(=O)O[C@@H]1C(=O)N(c2cc3c4ccccc4ccc3c3ccccc23)[C@H]1c1ccc(F)cn1
inactive: RPMI-8226 leukemia 19.8% | OVCAR-8 ovarian 27.4% | OVCAR-5 ovarian 58.3% | OVCAR-4 ovarian 66.5% | SK-OV-3 ovarian 41.7% | IGROV1 ovarian 51.7% | NCI/ADR-RES ovarian 20.2% | T-47D breast 32.5% | BT-549 breast 44.6% | SW-620 colon 22.5% | MCF7 breast 21.6% | HCT-116 colon 14.3% | HCC-2998 colon 60.1% | KM12 colon 23%
active: OVCAR-3 ovarian -12.7% | HS 578T breast 7.01% | MDA-MB-435 melanoma -26%

CC1(C)Cc2c(Br)c(Br)c(Br)c(OCC(O)CN3CCOCC3)c2O1 (centres undefined)
active: IGROV1 ovarian -83.4%
inactive: RPMI-8226 leukemia 20.8% | OVCAR-8 ovarian 88.9% | OVCAR-5 ovarian 99.7% | OVCAR-4 ovarian 99.5% | SK-OV-3 ovarian 110% | OVCAR-3 ovarian 57% | HS 578T breast 98.1% | NCI/ADR-RES ovarian 81.2% | T-47D breast 108% | BT-549 breast 78% | MDA-MB-435 melanoma 87.5% | SW-620 colon 94.5% | MCF7 breast 114% | HCT-116 colon 77.9% | HCC-2998 colon 95.9% | KM12 colon 95%

CNC(=O)c1cc(Oc2ccc3c(c2)sc2nc(-c4ccc(NC(C)=O)cc4)cn23)ccn1
inactive: RPMI-8226 leukemia 60.3% | OVCAR-8 ovarian 73% | OVCAR-5 ovarian 90% | OVCAR-4 ovarian 83.5% | SK-OV-3 ovarian 34% | IGROV1 ovarian 69.2% | OVCAR-3 ovarian 75% | HS 578T breast 43.4% | NCI/ADR-RES ovarian 52.1% | T-47D breast 16.9% | BT-549 breast 38.3% | SW-620 colon 57.2% | MCF7 breast 55% | HCT-116 colon 48.9% | HCC-2998 colon 78.1% | KM12 colon 43.3%
active: MDA-MB-435 melanoma 3.75%

N#Cc1ccc(N2Cc3cc(Cl)ccc3OC3=C2C(=O)N(Cc2ccccc2)C3=O)cc1
inactive: SK-OV-3 ovarian 94.2% | IGROV1 ovarian 13% | HS 578T breast 38.1% | HCC-2998 colon 40.4% | KM12 colon 61.4%
active: RPMI-8226 leukemia -23.3% | OVCAR-8 ovarian 4.56% | OVCAR-5 ovarian -5.13% | OVCAR-4 ovarian -7.68% | OVCAR-3 ovarian -82.1% | NCI/ADR-RES ovarian 6.99% | T-47D breast -60.1% | BT-549 breast -50.5% | MDA-MB-435 melanoma -42.5% | SW-620 colon -75.8% | MCF7 breast -1.6% | HCT-116 colon -82.7%

c1ccc(Sc2ncccn2)nc1
inactive: RPMI-8226 leukemia 65.6% | OVCAR-8 ovarian 100% | OVCAR-5 ovarian 101% | OVCAR-4 ovarian 98.1% | SK-OV-3 ovarian 99.4% | IGROV1 ovarian 108% | OVCAR-3 ovarian 102% | HS 578T breast 94% | NCI/ADR-RES ovarian 96.4% | T-47D breast 99.4% | BT-549 breast 137% | MDA-MB-435 melanoma 104% | SW-620 colon 95.3% | MCF7 breast 93.2% | HCT-116 colon 99.3% | HCC-2998 colon 101% | KM12 colon 106%

CCCCCCN1C(=O)CN=C1Nc1ccc2cc3ccc(NC4=NCC(=O)N4CCCCCC)cc3nc2c1
inactive: OVCAR-8 ovarian 73.9% | OVCAR-5 ovarian 75% | OVCAR-4 ovarian 55.6% | SK-OV-3 ovarian 103% | IGROV1 ovarian 53.7% | HS 578T breast 56.6% | NCI/ADR-RES ovarian 81.3% | T-47D breast 32.9% | BT-549 breast 78.1% | MDA-MB-435 melanoma 55.3% | HCT-116 colon 20.1% | HCC-2998 colon 47.2% | KM12 colon 31.1%
active: RPMI-8226 leukemia -22.6% | OVCAR-3 ovarian -35.9% | SW-620 colon -51.6% | MCF7 breast 0.96%

C=C1C(=O)O[C@H]2[C@H]1CC/C(COC(=O)CCCCCCCC(=O)OC/C1=C/CC[C@@]3(C)O[C@H]3[C@H]3OC(=O)C(=C)[C@@H]3CC1)=C\CC[C@@]1(C)O[C@@H]21
inactive: OVCAR-5 ovarian 44.4% | OVCAR-4 ovarian 26.7% | SK-OV-3 ovarian 101% | NCI/ADR-RES ovarian 28.6% | BT-549 breast 25.2% | MDA-MB-435 melanoma 29.9% | HCC-2998 colon 78.6% | KM12 colon 46.7%
active: RPMI-8226 leukemia 3.72% | OVCAR-8 ovarian 1.92% | IGROV1 ovarian -13.3% | OVCAR-3 ovarian 2.34% | HS 578T breast 9.65% | T-47D breast -30.2% | SW-620 colon 7.61% | MCF7 breast 5.35% | HCT-116 colon -43.6%
